Sampled rows, rich in hits. Any-hit rate of the full collection: about 21%.
Pf growth 48h: P. falciparum growth inhibition at 48 hours (one generation); AID 504832; Potency, µM (titrated, usually from 28.7 µM), hits mostly inhibitors; 310,000 tested, 5.9% active; P. falciparum luciferase growth in erythrocytes, 48 h
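Growth was read as firefly luciferase luminescence after a 48 h, 37 C, 5% CO2 exposure of compounds to reporter-bearing P. falciparum cultures (0.1% parasitemia, 2% hematocrit final) in Albumax-supplemented RPMI 1640.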
Shiga inhibitor: Shiga toxin inhibition | 290,000 tested, 9.2% active | AID 2315 | Vero cells, Shiga toxin protein synthesis inhibition reporter | inhibition, % at 38.7 µM; in the data active means inhibition mostly above about 28%, no sharp cut-off; inactive means mostly below about 43%
NS1 inh: inhibitors of influenza NS1 protein function. Potency, µM (titrated, usually from 46.1 µM). 270,000 tested, 0.4% active; calls by dose curve; further: actives are rising curves; nearly all actives have a fitted effect of over 50% in size
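Compounds were scored for reversing the slow growth caused by influenza A NS1 in S. cerevisiae, measured by optical density at 600 nm. Assay medium contained 2% galactose at pH 6.0; NS1-free yeast of the same strain were the positive control.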
Cycloheximide cs: counter-screen hit for Shiga toxin inhibitors, cycloheximide; cell reporter, cycloheximide protein synthesis inhibition counterscreen; max response, %; 300,000 tested, 12% active; AID 2314; in the data active means max response mostly above about 13%, no sharp cut-off; inactive means mostly below about 14%; further: read at 38.3 µM for the half of the compounds with a filed dose
Pf growth 96h: P. falciparum growth inhibition at 96 hours; P. falciparum luciferase reporter growth, 96 h; Potency, µM (doses to about 28.7 µM), usual class: inhibitors; 320,000 tested, 6.9% active; AID 504834
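Compounds incubated with erythrocytes infected by luciferase-expressing P. falciparum (2% hematocrit, 0.05% parasitemia final) for 96 hours, 37 C in 5% CO2. Growth inhibition scored as decreased luciferase luminescence.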
A number is an active result; – = inactive; ? = inconclusive; · = not tested or not shown; [ ] = dose if it differs, or a comment. Unless noted, the call rests on the fitted dose curve; in most records, active means well fitted inhibition curve with a large enough effect; inconclusive means small, poorly fitted or top-dose-only effect, or another doubt; inactive means no such curve, though single readings can be large or run the other way.

SMILES | Pf growth 48h | Shiga inhibitor | NS1 inh | Cycloheximide cs | Pf growth 96h
CC(=O)N1N=C(c2ccccc2)CC1c1ccc2c(c1)OCO2 (centres undefined) | – | – | – | – | –
CCOc1ccc(CN(C)Cc2cc(=O)oc3cc(C)c(Cl)cc23)cc1 | ? | – | – | – | ?
CCCCOC(=O)C1=C(C)NC2=C(C(=O)CCC2)C1c1cc(OC)ccc1OC (centres undefined) | · | – | – | – | 13µM
C=CCN=C1NN=C(c2cc(C)n(CCOC)c2C)CS1 | ? | – | – | – | –
CCN(CC#CCC(O)(c1ccccc1)c1ccccc1)C(C)C | 8.3µM | – | – | – | ?
O=c1oc(-c2ccccc2NS(=O)(=O)c2ccc3ccccc3c2)nc2ccccc12 | – | – | – | – | 10µM
COc1cccc(C(=O)NC(C)CCc2ccccc2)c1 (centres undefined) | – | – | – | – | ?
COc1cccc(NC(=O)CN2C(=O)COc3ccc(Cl)cc32)c1 | · | – | – | – | ?
Cc1cccc(-c2noc(-c3ccccc3C(=O)NCc3ccco3)n2)c1 | – | – | – | 74.6 | –
COc1ccc(C(=O)NC(=S)Nc2ccc3oc(=O)ccc3c2)cc1OC | – | – | – | – | –
CSCC[C@H](NC(=O)c1cc([N+](=O)[O-])ccc1Cl)c1nc2ccccc2[nH]1 | 12µM | – | – | – | 15µM
Cc1ccc(Cn2c(C)c3cnn(CC(=O)NC4CCCC4)c(=O)c3c2C)cc1 | – | 30 | – | 10 | 9.3µM
COc1ccc(C2=NN(C(=O)CCC(=O)O)C(c3cccs3)C2)cc1 (centres undefined) | – | – | – | – | –
CCOC(=O)N1CCN(C(=O)CN2C(=O)NC(C)(c3ccc4ccccc4c3)C2=O)CC1 (centres undefined) | 11.7µM | · | · | · | ?
CCOc1ccc(C(=O)NCC(=O)NCC(c2ccccc2OC)N2CCCC2)cc1 (centres undefined) | ? | · | · | · | –
O=C(O)[C@@H]1[C@@H](C(=O)Nc2ncccn2)[C@@H]2C=C[C@@H]1O2 | · | · | – | · | ·
OCCC1CN(Cc2nc3ccccc3s2)CCN1C1CCCC1 (centres undefined) | – | – | – | – | ?
COc1ccc(CC(=O)OCC(=O)N2CCCc3ccccc32)cc1 | – | · | · | · | –
COC(=O)c1ccc(NC(=O)c2cc[n+](Cc3ccccc3)cc2)cc1 | ? | – | – | – | –
CCC(COC(=O)c1cc(OC)c(OC)c(OC)c1)(c1ccccc1)N(C)C (centres undefined) | 15µM | – | – | – | ?
COCCN(C(=O)COC(=O)CCCOc1ccc(OC)cc1)c1c(N)n(Cc2ccccc2)c(=O)[nH]c1=O | – | · | · | · | –
Cc1csc2c(C#N)c(=O)c3c(n12)CCC3 | – | – | – | – | ·
Cc1cccc(CSCc2ccc(C(=O)O)o2)c1 | – | – | – | 15.7 | –
C=CCN1CCN(C(=O)c2ccc3c(c2)OCO3)CC1 | – | – | – | – | –
Cc1ccc(-c2noc(C3CCCN(C(=O)c4cccc(F)c4)C3)n2)cc1 (centres undefined) | – | – | – | 21.9 | –
SMILES | Pf growth 48h | Shiga inhibitor | NS1 inh | Cycloheximide cs | Pf growth 96h
COCC1CCN(C(=O)c2cc(COc3cc(C)c(Cl)c(C)c3)on2)C1 (centres undefined) | – | 45 | – | 72 | ?
CCOC(=O)C1CCCCN1Cc1cccc(OCc2ccccc2)c1 (centres undefined) | – | – | – | – | 13µM
COc1ccc(CNC(=O)CCn2nc(C)c3c(C)n(-c4ccccc4)nc3c2=O)c(OC)c1 | – | – | – | – | ?
COc1cc(/C=C/C(=O)OCC(=O)NCc2ccccc2OC)ccc1O | ? | · | · | · | –
COC(=O)Cn1cnc2c(cnn2-c2ccc(C)cc2)c1=O | –[0.00184 µM] | 69 | – | 48 | –
O=C(c1ccc(CNS(=O)(=O)c2ccccc2)cc1)N1CCC2(CC1)OCCO2 | – | – | – | – | 8.3µM
COC(=O)C1CSc2[nH]c(=O)sc2C1c1ccc(OC)c(OC)c1 (centres undefined) | 10.4µM | – | – | – | ?
Cn1cc([N+](=O)[O-])c(C(=O)NCC(=O)O)n1 | – | – | – | – | –
N#Cc1cccc(NC(=O)CNc2cccc(S(=O)(=O)N3CCCC3)c2)c1 | 10µM | · | · | · | ?
O=C(COc1ccccc1[N+](=O)[O-])Nc1ccc(Br)cc1 | – | 114 | – | 49 | –
COc1ccc(C(=O)NC(c2ccccc2Cl)c2cc(Cl)c3cccnc3c2O)cc1 (centres undefined) | · | – | · | – | ·
c1csc(-c2ccc(N3CCOCC3)nn2)c1 | – | – | – | 25 | ?
Cc1cccc(N2CCN(C(=O)C3CCCN(S(=O)(=O)c4cccc5cccnc45)C3)CC2)c1C (centres undefined) | · | · | – | · | ·
Cn1cc(C(c2ccccc2OCC(=O)O)c2cn(C)c3ccccc23)c2ccccc21 | – | – | ? | – | 5.2µM
O=C(Nc1ncc(Cc2cccc([N+](=O)[O-])c2)s1)c1ccco1 | – | 102 | – | 29 | –
CCn1c(SCC(=O)N2CCCC2)nnc1-c1ccco1 | – | – | – | – | –
CC(=O)c1cccc(NC(=O)c2ccoc2C)c1 | – | – | – | – | –
CC1(c2ccc(OC(F)F)cc2)NC(=O)N(CC(=O)Nc2ccc(Cl)cc2F)C1=O (centres undefined) | – | – | – | 12.7 | –
COc1ccc(C2/C=C\CN(CC(C)C)CC(=O)N2Cc2cccc(F)c2)cc1 (centres undefined) | · | – | · | – | ·
Cn1c(SCCCC(=O)c2ccc(F)cc2)nnc1-c1ccncc1 | ? | – | – | – | 10µM
COc1ccc(/C=N/n2c(-c3ccccc3)n[nH]c2=S)cc1 | – | – | – | – | ?
O=C(NCc1cccnc1)c1ccc2c(c1)C(=O)N(Cc1ccccc1)C2=O | – | – | – | – | 4.1µM
C/C(=N/NC(=O)c1ccc(Br)s1)c1ccncc1 | – | – | – | 15.6 | –
Cc1cc(C(=O)COC(=O)c2ccncc2)c(C)n1Cc1ccco1 | – | 116 | · | 44 | –
